Assay results reported in PubChem BioAssay (EPA / NIEHS).
Calls of active or inactive are those of the source. Rule for the calls: active = hit-call score of the fitted dose curve at least 0.9, where 1 is the maximum; inactive = score below 0.9.

Columns and labels:
Conditions in all cases: mRNA level, 48 h; actives raise or lower the signal
[1] = read-out: Potassium channel subfamily K member 1 (KCNK1), KCNK1 (gene 3775); assay: LTEA_HepaRG_KCNK1: Life Technologies and Expression Analysis (LTEA) Assay for Potassium channel subfamily K member 1 (KCNK1) using HepaRG (AID 2283511)
Procedure, shortened: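 Gain or loss of KCNK1 mRNA is the read-out, quantified by qRT-PCR against three housekeeping genes after 48 h chemical treatment of human HepaRG liver cells. Concentrations ran from 100 uM downward in half-log steps, vehicle 0.5% DMSO.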

[2] = read-out: Keratin 19 (KRT19), KRT19 (gene 3880); assay: LTEA_HepaRG_KRT19: Life Technologies and Expression Analysis (LTEA) Assay for Keratin 19 (KRT19) using HepaRG (AID 2283512)
Procedure, shortened: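 Gene-expression endpoint in the human liver line HepaRG after 48 h exposure to up to 100 uM test chemical with 0.5% DMSO vehicle; KRT19 mRNA by qRT-PCR, analyzed bidirectionally versus DMSO.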

[3] = read-out: JUN Transcription Factor, JUN (gene 3725); assay: LTEA_HepaRG_JUN: Life Technologies and Expression Analysis (LTEA) Assay for JUN Transcription Factor using HepaRG (AID 2283513)
Procedure, shortened: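 HepaRG cells, 48 h post-plating, exposed 48 h in serum-free induction medium to 8-point half-log series (top 100 uM, 0.5% DMSO), duplicate; mRNA by qRT-PCR (TaqMan, Fluidigm), normalized to ACTB/GAPDH/POLR2A; bidirectional fit vs DMSO.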

[4] = read-out: Lipase C (LIPC), LIPC (gene 3990); assay: LTEA_HepaRG_LIPC: Life Technologies and Expression Analysis (LTEA) Assay for Lipase C (LIPC) using HepaRG (AID 2283514)
Procedure, shortened: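 Read-out is LIPC transcript level by TaqMan qRT-PCR, normalized to three housekeeping genes, after 48 h chemical treatment of human HepaRG liver cells. Curves span eight concentrations topping at 100 uM; activity in either direction scored relative to 0.5% DMSO.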

[5] = read-out: Lipoprotein lipase (LPL), LPL (gene 4023); assay: LTEA_HepaRG_LPL: Life Technologies and Expression Analysis (LTEA) Assay for Lipoprotein lipase (LPL) using HepaRG (AID 2283515)
Procedure, shortened: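 Read-out is LPL transcript level by qRT-PCR, normalized to three housekeeping genes and fitted bidirectionally against the DMSO control. Human HepaRG cells received chemicals for 48 h at up to 100 uM.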

[6] = read-out: MicroRNA 122 (MIR122), gene 406906; assay: LTEA_HepaRG_MIR122: Life Technologies and Expression Analysis (LTEA) Assay for MicroRNA 122 (MIR122) using HepaRG (AID 2283516); note: the transcript read is the microRNA miR-122
Procedure, shortened: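 Differentiated human HepaRG cells in serum-free induction medium exposed 48 h to 8 half-log concentrations from 100 uM in 0.5% DMSO, duplicate. MIR122 quantified by Fluidigm TaqMan qRT-PCR, normalised to ACTB, GAPDH, POLR2A; fold change fitted bidirectionally versus DMSO.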

[7] = read-out: matrix metalloproteinase-10 (MMP10), MMP10 (gene 4319); assay: LTEA_HepaRG_MMP10: Life Technologies and Expression Analysis (LTEA) Assay for matrix metalloproteinase-10 (MMP10) using HepaRG (AID 2283517)
Procedure, shortened: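 Gain or loss of MMP10 mRNA is fitted relative to the 0.5% DMSO vehicle. The human hepatic line HepaRG receives a 48-hour serum-free exposure, in duplicate, with a maximum concentration of 100 uM.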

MYC, MYC (gene 4609) = assay: LTEA_HepaRG_MYC: Life Technologies and Expression Analysis (LTEA) Assay for MYC using HepaRG (AID 2283518)
Procedure, shortened: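 Cells are thawed, plated and cultured 48 h, then treated for 48 h with test chemicals (eight half-log concentrations from 100 uM, 0.5% DMSO vehicle). RNA is isolated and MYC expression quantified by qRT-PCR against three housekeeping genes.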

[8] = read-out: matrix metalloproteinase-3 (MMP3), MMP3 (gene 4314); assay: LTEA_HepaRG_MMP3: Life Technologies and Expression Analysis (LTEA) Assay for matrix metalloproteinase-3 (MMP3) using HepaRG (AID 2283519)
Procedure, shortened: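 HepaRG, human; 48 h dosing, 8 conc. (max 100 uM, half-log), duplicate, 0.5% DMSO. Readout: MMP3 transcript by Fluidigm TaqMan qRT-PCR, ACTB/GAPDH/POLR2A-normalised. Gain or loss fitted vs DMSO.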

[9] = read-out: Paternally Expressed 10 (PEG10), PEG10 (gene 23089); assay: LTEA_HepaRG_PEG10: Life Technologies and Expression Analysis (LTEA) Assay for Paternally Expressed 10 (PEG10) using HepaRG (AID 2283520)
Procedure, shortened: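 Differentiated HepaRG cells exposed 48 h in serum-free induction medium to eight half-log concentrations topping at 100 uM, 0.5% DMSO, in duplicate. PEG10 mRNA quantified by TaqMan qRT-PCR, normalized to ACTB, GAPDH and POLR2A; bidirectional fit versus DMSO.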

CCCN(CCOc1c(Cl)cc(Cl)cc1Cl)C(=O)n1ccnc1
AC50 [1]: 62 µM (active)
AC50 [2]: 12.7 µM (active)
AC50 [3]: 50 µM (active)
AC50 [4]: 44.3 µM (active)
AC50 [5]: 25.7 µM (active)
AC50 [6]: 11.7 µM (active)
AC50 [7]: 57.8 µM (active)
AC50 (MYC, MYC (gene 4609)): 39.5 µM (active)
AC50 [8]: 80.2 µM (active)
AC50 [9]: 6.24 µM (active)

CC(C)OC(=O)Nc1cccc(Cl)c1
outcome [1]: inactive
outcome [2]: inactive
outcome [3]: inactive
outcome [4]: inactive
outcome [5]: inactive
outcome [6]: inactive
outcome [7]: inactive
outcome (MYC, MYC (gene 4609)): inactive
outcome [8]: inactive
outcome [9]: inactive

CCC(C)(C)C(=O)OC1=C(c2ccc(Cl)cc2Cl)C(=O)OC12CCCCC2
outcome [1]: inactive
outcome [2]: inactive
outcome [3]: inactive
outcome [4]: inactive
AC50 [5]: 40.8 µM (active)
outcome [6]: inactive
outcome [7]: inactive
outcome (MYC, MYC (gene 4609)): inactive
outcome [8]: inactive
outcome [9]: inactive

CC1(C)C(C=C(Cl)Cl)C1C(=O)OC(C#N)c1ccc(F)c(Oc2ccccc2)c1 (centres undefined)
outcome [1]: inactive
outcome [2]: inactive
outcome [3]: inactive
outcome [4]: inactive
outcome [5]: inactive
outcome [6]: inactive
outcome [7]: inactive
outcome (MYC, MYC (gene 4609)): inactive
outcome [8]: inactive
outcome [9]: inactive

O=C(O)CCCOc1ccc(Cl)cc1Cl
outcome [1]: inactive
outcome [2]: inactive
outcome [3]: inactive
outcome [4]: inactive
outcome [5]: inactive
outcome [6]: inactive
outcome [7]: inactive
outcome (MYC, MYC (gene 4609)): inactive
outcome [8]: inactive
AC50 [9]: 10.4 µM (active)

Cc1[nH]c(=O)n(C(C)(C)C)c(=O)c1Cl
outcome [1]: inactive
AC50 [2]: 50 µM (active)
outcome [3]: inactive
outcome [4]: inactive
outcome [5]: inactive
outcome [6]: inactive
outcome [7]: inactive
outcome (MYC, MYC (gene 4609)): inactive
outcome [8]: inactive
outcome [9]: inactive

OCCOc1ccccc1
outcome [1]: inactive
outcome [2]: inactive
outcome [3]: inactive
outcome [4]: inactive
outcome [5]: inactive
outcome [6]: inactive
outcome [7]: inactive
outcome (MYC, MYC (gene 4609)): inactive
outcome [8]: inactive
outcome [9]: inactive

O=C(Nc1ccccc1)Nc1cnns1
outcome [1]: inactive
AC50 [2]: 50 µM (active)
outcome [3]: inactive
AC50 [4]: 76.9 µM (active)
AC50 [5]: 81.5 µM (active)
AC50 [6]: 69.2 µM (active)
outcome [7]: inactive
AC50 (MYC, MYC (gene 4609)): 87.7 µM (active)
AC50 [8]: 91.2 µM (active)
AC50 [9]: 61.5 µM (active)

CNC(=O)Oc1cccc(N=CN(C)C)c1
outcome [1]: inactive
outcome [2]: inactive
outcome [3]: inactive
outcome [4]: inactive
outcome [5]: inactive
outcome [6]: inactive
outcome [7]: inactive
outcome (MYC, MYC (gene 4609)): inactive
outcome [8]: inactive
outcome [9]: inactive

O=[N+]([O-])/N=C1\NCCN1Cc1ccc(Cl)nc1
outcome [1]: inactive
outcome [2]: inactive
outcome [3]: inactive
AC50 [4]: 36.4 µM (active)
AC50 [5]: 33 µM (active)
AC50 [6]: 23.9 µM (active)
outcome [7]: inactive
outcome (MYC, MYC (gene 4609)): inactive
outcome [8]: inactive
AC50 [9]: 16.6 µM (active)

O=C(O)COc1ccc(Cl)cc1Cl
outcome [1]: inactive
outcome [2]: inactive
outcome [3]: inactive
outcome [4]: inactive
outcome [6]: inactive
outcome [7]: inactive
outcome (MYC, MYC (gene 4609)): inactive
outcome [8]: inactive
AC50 [9]: 10.1 µM (active)

N#Cc1c(Cl)c(Cl)c(Cl)c(C#N)c1Cl
outcome [1]: inactive
AC50 [2]: 12.7 µM (active)
outcome [3]: inactive
AC50 [4]: 50 µM (active)
AC50 [5]: 18 µM (active)
AC50 [6]: 90.9 µM (active)
AC50 [7]: 15.6 µM (active)
AC50 (MYC, MYC (gene 4609)): 50 µM (active)
AC50 [8]: 21 µM (active)
outcome [9]: inactive
